Test results taken from PubChem BioAssay.
A number with no mark means an inactive call. Active and inactive are the calls of the source.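 Rule for the calls, unless noted: active = compounds that lower viability of the colon cancer cells in the luminescence readout, with no numeric limit stated; inactive = the rest.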

Columns and labels:
[1] = stimulators of insulin release from INS-1E, primary screen, cell-based, 5 mM glucose, NPC library (AID 1117329;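 active = compound raises insulin release from rat beta cells at 5 mM glucose, no numeric limit stated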; note: reference of the scale not given here); details: rat INS-1E insulin secretion, at 10 µM, active compounds read high
[2] = growth inhibition of GSK3B-pretreated HCT116 cells – cell-based, CellTiter-Glo, 0.2 to 20 µM (AID 1117336;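 active = compounds lowering colon cancer cell viability after pretreatment blocking the GSK3B kinase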); details: HCT116 viability after GSK3B inhibitor, at 20 µM, active compounds read high
[3] = inhibition of endothelial tube formation, primary screen, imaging, VEGF stimulated, CD31 staining, tube area, NPC library (AID 1117340;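 active = compound that reduces growth-factor-driven endothelial tube area in a mixed cell culture, no cutoff stated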); details: VEGF-stimulated ADSC/ECFC co-culture, at 10 µM, active compounds read high
[4] = glucagon-like peptide 1 release enhancers, primary assay, NCI-H716 cell line, NPC library (AID 1117341;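 active = compound raises GLP1 secretion from the human gut endocrine cells, with no numeric limit stated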; note: reference of the scale not given here); details: NCI-H716 cells, at 10 µM, active compounds read high
[5] = HCT116 colon cancer cell growth inhibition, primary screen, CellTiter-Glo luminescence, NPC library (AID 1117342;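 active = compounds that lower survival of HCT116 colon cancer cells in the luminescence readout, no numeric limit stated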); details: at 20 µM (top of the series)
[6] = CellTiter-Glo luminescent readout of SW480 viability loss, NPC library primary (AID 1117343); details: CellTiter-Glo luminescence; at 20 µM (top of the series)
[7] = decreased DLD-1 cellular survival, CellTiter-Glo luminescent readout, NPC compound collection, primary HTS (AID 1117346;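 active = compounds that lower survival of DLD-1 colon cancer cells in the luminescence readout, no cutoff given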); details: DLD-1 viability, CellTiter-Glo luminescence; at 20 µM (top of the series)
[8] = target: 6-phosphogluconate dehydrogenase, decarboxylating (Homo sapiens) (UniProt P52209); assay: 6PGD enzyme inhibitors, primary screen, biochemical, human, recombinant enzyme, NADPH absorbance (AID 1159550;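 active = at least 20% inhibition of 6-phosphogluconate dehydrogenase activity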); details: recombinant 6PGD, NADPH absorbance 341 nm; at 10 µM; active compounds read high
Sequence of 6-phosphogluconate dehydrogenase, decarboxylating (Homo sapiens) (P52209 whole entry, looked up): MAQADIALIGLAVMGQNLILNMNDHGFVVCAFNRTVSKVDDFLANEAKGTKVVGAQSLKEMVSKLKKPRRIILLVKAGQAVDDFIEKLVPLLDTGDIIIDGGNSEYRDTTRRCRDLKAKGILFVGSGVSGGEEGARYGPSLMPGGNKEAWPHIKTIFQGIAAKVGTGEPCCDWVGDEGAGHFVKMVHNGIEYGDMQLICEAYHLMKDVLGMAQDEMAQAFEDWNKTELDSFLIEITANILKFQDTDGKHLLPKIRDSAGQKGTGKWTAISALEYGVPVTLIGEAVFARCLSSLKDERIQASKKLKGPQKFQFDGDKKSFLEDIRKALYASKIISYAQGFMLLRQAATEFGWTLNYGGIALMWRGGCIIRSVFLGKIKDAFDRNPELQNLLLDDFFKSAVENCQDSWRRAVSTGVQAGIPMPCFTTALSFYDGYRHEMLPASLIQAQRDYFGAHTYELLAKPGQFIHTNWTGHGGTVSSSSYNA

Row | SMILES | insulin secretion stimulation [1] [%] | viability decrease [2] | tube area decrease [3] | GLP1 secretion stimulation [4] [%] | inhibition of viability [5] | viability decrease (inhibition) [6] | viability decrease (inhibition) [7] | inhibition [8] [%]
1 | O=C(O)[C@@H](O)[C@H](O)[C@H](O)[C@@H](O)C(=O)O | 3.6 | -8.4% | 23.5% | -1.9 | 1.7% | 57.2% (active) | -6.1% | 3.91
2 | CC(=O)N[C@@H](CS)C(=O)O | 0.8 | -18.8% | 18% | 0.7 | -0.95% | 0.1% | 7.4% | -17.2
3 | C[C@@H]1C[C@H]2[C@@H]3CCC4=CC(=O)C=C[C@]4(C)[C@@]3(F)[C@@H](O)C[C@]2(C)[C@@]1(O)C(=O)COP(=O)(O)O | -6.4 | -4.3% | 0.7% | -2.2 | 2.57% | 24.1% | -4.8% | -4.39
4 | O=c1cc(CO)occ1O | -1.3 | -8.3% | -7.1% | 1.9 | -7% | 38.7% | 10.8% | 6.93
5 | COC(=O)[C@@H](N)CS | 1.6 | -1.8% | -0.7% | 4.1 | 3.2% | 17.6% | 23.2% (active) | 3.23
6 | CC1=C(C(=O)O)N2C(=O)[C@@H](NC(=O)[C@H](N)c3ccc(O)cc3)[C@H]2SC1 | -0.5 | -2.2% | -4.7% | -0.3 | 7.3% | 7.8% | 7.3% | -1.37
7 | Cc1c(C(=O)O)c(O)cc2c1C(=O)c1c(O)c([C@@H]3O[C@H](CO)[C@@H](O)[C@H](O)[C@H]3O)c(O)c(O)c1C2=O | 4.4 | 46.7% | 24.4% | -1.7 | 35% | 53.2% (active) | 34.5% | -2.65
8 | O=C1O[C@H](CO)[C@@H](O)[C@H](O)[C@H]1O | 1.8 | -0.7% | -3.8% | -2.6 | 14.6% | 31.1% | 20% | -9.11
9 | Oc1c(Br)cc(Br)c2cccnc12 | 2.4 | 113% (active) | 108% (active) | 4.3 | 96.7% (active) | 153% (active) | 99.7% (active) | 4.35
10 | C[C@@H]1C[C@H]2[C@@H]3CCC4=CC(=O)C=C[C@]4(C)[C@@]3(F)[C@@H](O)C[C@]2(C)[C@H]1C(=O)CO | 7.5 | -14.3% | 6.7% | -0.7 | 9.7% | 3.5% | -5% | –
11 | C[C@]12CCC(=O)C=C1CC[C@@H]1[C@@H]2[C@@H](O)C[C@@]2(C)[C@H]1CC[C@]2(O)C(=O)COP(=O)(O)O | 1.8 | -2.5% | -8.4% | -1 | -7.2% | -5.9% (active) | -10.7% | 7.31
12 | Nc1ncnc2c1ncn2[C@@H]1O[C@H](COP(=O)(O)O)[C@@H](O)[C@H]1O | 0.05 | -14.7% | -5.6% | 4 | -14.3% | 73.2% (active) | -4.1% | -8.33
13 | C[C@]12CCC(=O)C=C1C=C[C@@H]1[C@@H]2CC[C@@]2(C)[C@H]1CC[C@@]21CCC(=O)O1 | -2.6 | 22.8% | 9% | 3.3 | 33.6% | 60.5% (active) | 11.5% | -1.14
14 | OCC(O)CN1CCN(c2ccccc2)CC1 (stereo not given) | 0.6 | -6.6% | -0.2% | -1.1 | 4.03% | 29% | -12.9% | 8.41
15 | O=C(Cn1ccnc1[N+](=O)[O-])NCCO | 2.3 | -1.8% | 2.6% | -2.9 | 19.2% | 6.3% | -0.6% | -6.85
16 | CCOC(=O)n1ccn(C)c1=S | 0.6 | -40.3% | 10.6% | 0.3 | -5.63% | 6.5% | 5.3% | 2.95
17 | CC1CC(OC(=O)C(O)c2ccccc2)CC(C)(C)N1C (stereo not given) | 2.7 | 3.6% | 10.4% | 2.1 | 9.83% | 17.1% | 0.1% | -25.4
